Measurements taken from PubChem BioAssay AID1053144 (Broad Institute, 2014).
Among all 3,400 compounds or so, about 160 (4.7%) were called active.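 How the source made its calls: active means fitted curve reaches 30% activation at a concentration no higher than the top valid tested dose, luminescence rising; inconclusive means no clear call, values can overlap the other calls; inactive means signal moving opposite to the expected increase, plus the rest.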 Only a sample is shown. Measured potencies and affinities stand elsewhere.

Assay: TCF/LEF reporter activation in neural progenitors – cell-based, iPS-derived NPC, luciferase, Wnt3a, cherry-pick, dose response (AID 1053144);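 further: Wnt3a stimulus is conditioned medium from Wnt3a-transfected mouse L cells at 5% in well; 0% = neutral control wells and 100% = CHIR-99021 positive control wells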
Settings: Wnt3a EC25, 24 h; series mostly up to 26 µM

activation, inactive:
Cc1ccc(C(=O)NC2=NCCS2)cc1
COc1cccc(C(=O)NC2=NCCS2)c1
Cc1cnc(C(=O)Nc2nnc(C(C)C)s2)cn1
CCOC(=O)C1(NC(=O)C2(NC(=O)CN3C(=O)c4ccccc4C3=O)CCCC2)CCCC1
O=c1c2ccccc2c(=O)n(-c2ccccc2)n1-c1ccccc1
Cc1cccc(/C(N)=N/OC(=O)c2ccncc2)c1
Cc1cccc(/C(N)=N/OC(=O)c2cccs2)c1
CC(Sc1nncn1C)C(=O)Nc1ccc(N2CCCCC2)cc1 (stereo unspecified)
O=C1c2ccccc2C(Nc2ccccc2)N1c1ccc(Cl)cn1 (stereo unspecified)
COc1n[nH]c(C(=O)Nc2nc3ccccc3s2)c1[N+](=O)[O-]
CN(C)S(=O)(=O)c1ccc(C(=O)NCCOc2ccccc2)cc1
Cc1ccc(C(=O)CC(SCC(=O)O)c2ccc([N+](=O)[O-])cc2)cc1 (stereo unspecified)
Cc1cc(C(=O)COC(=O)c2ccc(N)c([N+](=O)[O-])c2)c(C)n1Cc1ccc2c(c1)OCO2
Nc1nc(Nc2ccccc2)sc1C(=O)c1ccccc1
Cc1ccc2nc(NC(=O)c3ccc(Cl)s3)sc2c1
Brc1ccc(-c2cn3ccccc3n2)cc1
O=C(NCc1ccccn1)Nc1cccc(Cl)c1
O=C(Nc1ccc(Cl)cc1)c1ccc(-c2ccccn2)s1
C(=N\NCc1ccccc1)/c1ccc2ncccc2c1
CN(C)c1ccc(N=Nc2cccc(F)c2)cc1
CC(C)(CNC(=O)c1cccc(S(=O)(=O)N2CCCCC2)c1)N1CCOCC1
Cc1ccc(CNC(=O)COC(=O)C2CCN(S(=O)(=O)c3cccs3)CC2)cc1
Oc1[nH]c2ccccc2c1N=Nc1ccccc1
O=C(N=Nc1c(O)[nH]c2ccccc12)c1ccc2c(c1)OCO2
CCCCCn1c(CN2CCN(C(=O)c3ccco3)CC2)nc2c1c(=O)n(C)c(=O)n2C
O=C(CSc1nnc2ccccn12)c1ccc(Cl)cc1
Cc1nnc(SCC(=O)c2ccc(Cl)cc2)n(N)c1=O
CCCCN(CC)C(=O)c1cc2cc3ccc(OC)cc3nc2o1
Cc1ccc2nc(-c3ccc(NC(=O)CSc4nc(N)cc(=O)[nH]4)cc3)sc2c1
Cc1ccc2nc(-c3ccc(NS(=O)(=O)c4ccc(F)c(F)c4)cc3)sc2c1
Cc1ccc(C2(C)NC(=O)N(CC(=O)Nc3ccc(-c4nc5ccc(C)cc5s4)cc3)C2=O)cc1 (stereo unspecified)
Cc1ccc2nc(-c3ccc(NC(=O)COCC(=O)O)cc3)sc2c1
CC1=CCC(C(=O)O)C(C(=O)Nc2ccc(-c3nc4ccc(C)cc4s3)cc2)C1 (stereo unspecified)
Cc1cc(C)cc(N(CC(=O)Nc2ccc(-c3nc4ccc(C)cc4s3)cc2)S(C)(=O)=O)c1
Cc1ccc(C)c(-n2ccnc2SCC(=O)Nc2cccc(S(=O)(=O)NC3=NCCC3)c2)c1
CCC(=O)Nc1c(C(=O)Nc2ccc3c(c2)OCCO3)oc2ccccc12
N=c1cc(C2(O)CCCCC2)n2c(nc3ccccc32)s1
Cc1ccnc(NC(=O)C2CC(=O)N(c3ccc4c(c3)OCCO4)C2)c1 (stereo unspecified)
c1ccc(-c2nnc(-c3ccccn3)nn2)nc1
CCC(=O)Nc1cc(C(=O)OCC(=O)c2ccccc2)ccc1C
COC(=O)[C@H](CCSC)NC(=O)c1cccnc1SC
O=C(CCN1C(=O)C2CCCCC2C1=O)Nc1nc2c(F)cc(F)cc2s1 (stereo unspecified)
CN(c1ccc(C(=O)NCCSC(C)(C)C)cc1)S(=O)(=O)c1ccccc1
Cc1ccc(C)c(OCc2nc3ccccc3[nH]2)c1
COc1cccc(NC(=O)n2ncc3c(C)cccc32)c1
COc1ccc(NC(=O)N2CCCc3ccccc32)cc1
O=C(Cc1noc2ccccc12)Nc1ccccn1
Cc1nc(C(C)NC(=O)CCc2nnc(CCCc3ccccc3)o2)c(C)s1 (stereo unspecified)
c1ccc2nc(SCc3cn4ccccc4n3)cnc2c1
CC(=O)Nc1ccc(-c2nc3ccccc3o2)cc1
CC(=O)Nc1ccc2oc(-c3ccccc3)nc2c1
O=C(N/N=C/c1ccc(F)cc1)c1ccccc1
COc1ccc(C(=O)Cc2ccc3c(c2)OCO3)c(O)c1
Cc1ccc(NC(=O)COc2ccc3c(c2)OCO3)c(Cl)c1
COc1ccc(/C=N/Nc2ccc([N+](=O)[O-])cc2)cc1O
Cc1ccc(/C=N/NC(=O)c2cccs2)cc1[N+](=O)[O-]
Cc1c(C(=O)OCC(=O)NCC2CCCO2)cccc1[N+](=O)[O-] (stereo unspecified)
Cc1cc(-c2nnc(-c3cccc(Cl)c3)o2)no1
O=C(/C=C/c1ccc(O)cc1)c1ccccc1
COc1ccc(/C=C/C(=O)c2ccccc2)c(OC)c1
O=S(=O)(c1ccccc1)n1ccc(-c2cnc(-c3ccccc3)s2)n1
O=C(Nc1ccc(F)c(Cl)c1)c1cc(-c2ccco2)on1
COc1ccc(NC(=O)c2cc(-c3ccco3)on2)cc1
CC(C)c1cc(C(=O)NCCc2ccccc2)no1
O=C(Nc1cccnc1Cl)c1cc(-c2ccco2)on1
Cc1ccc(NC(=O)/C=C/c2ccc3c(c2)OCO3)nc1
COc1ccc(CNC(=O)Nc2cccc(C)c2)cc1
Cc1ccc(SCC(=O)NC(=O)NCCC(C)C)c(C)c1
Cc1ccc(OCC(=O)Nc2ccc(Cl)cc2)c([N+](=O)[O-])n1
Cc1ccc(C(=O)CCC2CCCCC2=O)cc1 (stereo unspecified)
CCC(=O)Nc1cccc(-c2nc3ccc(C)cc3o2)c1
Cc1ccc2nc(-c3cccc(NC(=O)c4ccc5c(c4)OCCO5)c3)oc2c1
O=[N+]([O-])c1ccccc1N/N=C1\CCc2ccccc21
O=C(NCc1nnc(SCC(=O)N2CCCc3ccccc32)o1)c1c(F)cccc1Cl
COc1ccc(N=Cc2c(O)[nH]c3ccccc23)cc1
Fc1ccc(-c2nc3ccccc3[nH]2)cc1
CC(C)CSc1nnc2c(n1)[nH]c1ccccc12
O=C(/C=C(\Nc1ccccc1)c1ccccc1)c1ccccc1
c1ccc2oc(SCc3cn4ccsc4n3)nc2c1
Cc1ccc(SCc2cn3cc(Cl)ccc3n2)cc1
O=C(CNC(=O)c1ccccc1F)c1ccccc1
O=C(CCN1CCN(c2ccccc2)CC1)Nc1ccc(OCc2ccccc2)cc1
Cc1ccnc(NC(=O)c2ccc(S(=O)(=O)N3CCC(C)CC3)cc2)c1
CSc1ccc(/C=N/NC(=O)c2cc(O)cc(O)c2)cc1
O=C(/C=C/c1ccc(OC2CSC2)cc1)c1ccccc1
N=c1c2c(ncn1CCCO)Oc1c(ccc3ccccc13)C2c1ccccc1 (stereo unspecified)
COc1ccc(O)c(/C=N/N2CCCCC2)c1
COc1ccccc1CCc1nnc(CCC(=O)N(C)Cc2cccc3cnccc23)o1
C(=N\Nc1nc2ccccc2[nH]1)/c1ccc2c(c1)OCCO2
Cc1nn(-c2ccccc2)c(C)c1/C=N/Nc1nc2ccccc2[nH]1
C(=N\Nc1nc2ccccc2[nH]1)/c1cccc2cccnc12
Cc1ccsc1/C=N/Nc1nc2ccccc2[nH]1
C=CCn1cc(/C=N/Nc2nc3ccccc3[nH]2)c2ccccc21 6.37% [at 6 µM]
Clc1nc2ccccc2cc1/C=N/Nc1nc2ccccc2[nH]1
C(=N\Nc1nc2ccccc2[nH]1)/c1cccs1
CC(/C=N/Nc1nc2ccccc2[nH]1)=C\c1ccccc1
O=C(NCCc1ccccc1F)C(=O)Nc1nccs1
CSc1ccccc1OCc1cc(C(=O)N2CCCC(C)C2)no1 (stereo unspecified)
CCCC(=O)c1ccc(N2CCC(C)CC2)c(F)c1
COc1ccc(C(=O)Nc2nnc(SCC(=O)Nc3ccc(NC(C)=O)cc3)s2)c(OC)c1
Cc1ccc(NC(=O)c2ccc(F)cc2)nc1
CCOC(=O)c1cnc2c(-c3ccccc3)cnn2c1N
Cn1c(SCc2ccc(F)cc2)nnc1-c1ccccn1
COC(=O)c1c(-c2ccc(SC)cc2)sc2ccc(OC)cc12
O=C(O)c1cc(N/N=C/c2ccc(N3CCOCC3)cc2)ccc1Cl
Cc1ccc(NC(=O)c2ccccn2)c(Br)c1
Cc1cnc(NC(=O)c2ccccn2)s1
COc1ccc(NC(=O)Nc2ccc3oc(C)nc3c2)cc1
Fc1ccccc1-c1cc2ncccc2cn1
COc1cccc(C(=O)COC(=O)c2cccs2)c1
COc1ccc(C(=O)COC(=O)c2cccs2)cc1
CCn1c(COc2ccc(OC)cc2)nc2ccccc21
COc1ccccc1OCc1cc(C(=O)N2CCN(C)C(c3ccccc3)C2)no1 (stereo unspecified)
COc1cc(Cl)ccc1OCc1cc(C(=O)N(C)CC2CCCCO2)no1 (stereo unspecified)
Cc1ccccc1Nc1nc(N)c2ccccc2n1
Nc1nc(Nc2ccccc2)nc2ccccc12
CCOC(=O)c1oc2nc3c(cc2c1N)CCCC3
O=C(CSc1nnc(C2CC2)n1C1CC1)c1ccc(Br)s1
Oc1ccccc1-c1cc(-c2ccc(F)cc2)n[nH]1
Cc1ccccc1-c1cc(-c2ccccc2O)n[nH]1
COC(=O)c1cc(C)nc(Nc2nc(C(N)Cc3ccc(Cl)cc3)cs2)n1 (stereo unspecified)
